# ± gives the standard deviation.
# Tested on: MILI (PIWIL2) piRISC loaded with L1MC piRNA (26 nt)
# Assay: pre-steady-state target cleavage rate (min^-1); guide: L1MC piRNA 5'p-UAACUAAAUACUAUGCAAGCUGUAGG; MIWI and MILI are mouse PIWI proteins and EfPiwi is from a freshwater sponge; tags in brackets are library labels; higher = faster piRNA-guided slicing of the target
# Settings: auxiliary factor: 500 nM mouse GTSF1
# Protocol: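 Cleave-'n-Seq: a library of target RNAs (target site embedded in constant flanks, ACAGCATTCCGCGTTAGTGATATCCG... 5' flank; DNA-blocked outside the site) at 0.1 nM was incubated with 1 nM active mouse MILI or MIWI piRISC (synthetic 5'-monophosphorylated piRNA guide) with or without 500 nM mouse GTSF1 at 33 °C for 1 min to 16 h. Uncleaved targets were sequenced and normalised to non-target controls, and the pooled three trials were fitted to a burst-and-steady-state model to give the pre-steady-state cleavage rate (min^-1; k3 is constrained to at most 1e-4). Sequence is the target site only; target names encode pairing extent (gX:gY) and contiguous / 1-mismatch / 2-mismatch / bulge geometry. Fits with R² ≤ 0 are excluded.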
row,Sequence,pre-steady-state target cleavage rate
1,UCCUGGUACAGCUUGCAAGUAUUUAGUUA,0.113 ± 0.014
2,UCCUGCUACAGCUUUGCAUAGUAUUUAGUUA,0.263 ± 0.02
3,UCCUGGAUCAGGUUGCAUAGAAUUUAGUUA,0.0266 ± 0.0065
4,UCCUGGAUGUCGAUGCAUAGUAAAUAGUUA,0.0191 ± 0.0068
5,UCCUGGAUCAGCUUGCAAAGUAUUUAGUAA,0.12 ± 0.0069
6,UCCUGCUACAGCUAGCAUAGUAAUUAGUUA,0.284 ± 0.026
7,UCCUGCUAGAGCUUGCAUAGUAUUAAGUUA,0.256 ± 0.033
8,UCCUGGUACAGCUUGCAAAGUAUUUAGAAA,0.0181 ± 0.0094
9,UCCUGGAUCAGGUUGCAUAGUAUUUUGUUA,0.101 ± 0.015
10,UCCUGCUACUGCUUGCAUAGAAUUUAGUUA,0.045 ± 0.0093
11,UCCUGGUACAGCUUGCAUAGUAUUAUAGUUA,0.299 ± 0.034
12,UCCUGCUACAGCUUGCAUAGUAUAUAGUUA,0.227 ± 0.029
13,UCCUCCUACAGCUUGCAUAGUAUCUAGUUA,0.176 ± 0.02
14,UCCUGGAUCAGUUGCAUAGUAUUUAGUUA,0.257 ± 0.016
15,UCCUCCUACAGCUUGCAUAGUAUAAUGUAA,0.046 ± 0.014
16,UCCUGGAUGUCCUAGCAUAGUAUAUAGUUA,0.0912 ± 0.02
17,UCCUGGAUGAGCUUGCAAAGUAUUUAGUAA,0.085 ± 0.015
18,UCCUGGUACAGCGUGCAUAGUAUUUAGUUA,0.225 ± 0.031
19,UCCUGGAACUCGUUGCAUAGUAUUUACAAA,0.0537 ± 0.013
20,UCCUGGAUGUGCUUGCAUAGUUAUUAGUUA,0.00903 ± 0.0055
21,UCCUGGAUCACCUUGCAUUGUAUUUAGUUA,0.094 ± 0.015

# Same assay, conditions: auxiliary factor: none (no GTSF1)
row,Sequence,pre-steady-state target cleavage rate
1,UCCUGGUACAGCUUGCAAGUAUUUAGUUA,0.00636 ± 0.0022
2,UCCUGCUACAGCUUUGCAUAGUAUUUAGUUA,0.00559 ± 0.0027
3,UCCUGGAUCAGGUUGCAUAGAAUUUAGUUA,0.00431 ± 0.0021
4,UCCUGGAUGUCGAUGCAUAGUAAAUAGUUA,0.00231 ± 0.0023
5,UCCUGGAUCAGCUUGCAAAGUAUUUAGUAA,0.00426 ± 0.0026
6,UCCUGCUACAGCUAGCAUAGUAAUUAGUUA,0.0047 ± 0.003
7,UCCUGCUAGAGCUUGCAUAGUAUUAAGUUA,0.00303 ± 0.0024
8,UCCUGGAUCAGGUUGCAUAGUAUUUUGUUA,0.00364 ± 0.0028
9,UCCUGCUACUGCUUGCAUAGAAUUUAGUUA,0.00256 ± 0.002
10,UCCUGGUACAGCUUGCAUAGUAUUAUAGUUA,0.00483 ± 0.003
11,UCCUGCUACAGCUUGCAUAGUAUAUAGUUA,0.00382 ± 0.0029
12,UCCUCCUACAGCUUGCAUAGUAUCUAGUUA,0.00564 ± 0.0022
13,UCCUGGAUCAGUUGCAUAGUAUUUAGUUA,0.00796 ± 0.002
14,UCCUGGAUGUCCUAGCAUAGUAUAUAGUUA,0.00315 ± 0.0027
15,UCCUGGAUGAGCUUGCAAAGUAUUUAGUAA,0.00635 ± 0.0025
16,UCCUGGUACAGCGUGCAUAGUAUUUAGUUA,0.00988 ± 0.0044
17,UCCUGGAUGUGCUUGCAUAGUUAUUAGUUA,0.00639 ± 0.0025
18,UCCUGGAUCACCUUGCAUUGUAUUUAGUUA,0.00486 ± 0.0032

# — the supplement of paper PMC10338343
